# In the library only some 2.9% were active in any assay of this set; here they are far more common.
# PAFAH1B3 FP inh: PAFAH1B3 enzyme inhibitors, primary screen, biochemical, fluorescence polarization, human. Platelet-activating factor acetylhydrolase IB subunit alpha1 (Homo sapiens), Q15102. recombinant PAFAH1B3, FP-rhodamine probe. inhibition, % at 3.39 µM. actives 0.28% (n = 340,000);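 active = inhibition above the screen-wide average of all tested compounds plus 3 SD, cut at about 25% in these data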;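 also: 0% = enzyme with DMSO only and 100% = wells lacking PAFAH1B3 protein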
# Target sequence (Q15102 whole entry, looked up): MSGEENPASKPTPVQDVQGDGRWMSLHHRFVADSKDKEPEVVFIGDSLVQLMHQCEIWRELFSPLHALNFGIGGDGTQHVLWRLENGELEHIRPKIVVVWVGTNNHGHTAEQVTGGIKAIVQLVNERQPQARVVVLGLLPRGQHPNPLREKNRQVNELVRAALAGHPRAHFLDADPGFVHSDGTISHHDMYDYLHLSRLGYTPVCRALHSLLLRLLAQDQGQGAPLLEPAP
# PME-1 inh: PME-1 inhibitors via competitive probe labeling, primary screen, biochemical, fluorescence polarization, FP-Rh probe, HTS | recombinant PME-1 | Protein phosphatase methylesterase 1 (Homo sapiens), Q9Y570 | actives 0.53% (n = 320,000) | inhibition, % at 5.9 µM | AID 2130, 2009;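 active = inhibition above the campaign mean of all compounds plus 3 SD, cut at about 26% in these data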;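 also: competitive labeling of PME-1 active site by serine hydrolase directed probe; 0% = PME-1 with DMSO and 100% = wells lacking PME-1 enzyme; inhibitors block probe labeling so polarization falls and inhibition rises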
# PAFAH1B2 FP inh: PAFAH1B2 enzyme inhibitors, primary screen, biochemical, fluorescence polarization, human; Platelet-activating factor acetylhydrolase IB subunit alpha2 (Homo sapiens), P68402; recombinant PAFAH1B2, FP-rhodamine activity probe; actives 1.2% (n = 340,000); AID 492953, 2010; inhibition, % at 3.39 µM;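 active = inhibition above the mean of all tested compounds plus 3 SD, cut at about 24% in these data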;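 also: 0% = enzyme with DMSO and 100% = wells lacking PAFAH1B2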
# Target sequence (P68402 whole entry, looked up): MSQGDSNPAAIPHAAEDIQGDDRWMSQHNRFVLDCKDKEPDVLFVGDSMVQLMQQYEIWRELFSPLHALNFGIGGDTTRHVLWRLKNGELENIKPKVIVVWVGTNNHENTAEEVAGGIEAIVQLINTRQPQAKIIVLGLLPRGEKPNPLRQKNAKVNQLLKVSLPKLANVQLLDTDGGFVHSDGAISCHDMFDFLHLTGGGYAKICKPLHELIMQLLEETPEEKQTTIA
# PAFAH2 inh: PAFAH2 enzyme inhibitors, primary screen, biochemical, fluorescence polarization, human; Platelet-activating factor acetylhydrolase 2, cytoplasmic (Homo sapiens), Q99487; recombinant PAFAH2, FP-rhodamine activity probe; actives 0.99% (n = 340,000); inhibition, % at 3.39 µM; AID 492956, 2010;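 active = inhibition above the mean over all tested compounds plus 3 SD, cut at about 30% in these data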;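 also: inhibitors block probe labeling of enzyme so polarization drops; 0% = enzyme with DMSO and 100% = wells lacking PAFAH2 protein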
# Fam108B counter: mouse Fam108B serine hydrolase inhibitors, primary screen, counter-screen for RBBP9 inhibitor project, biochemical, fluorescence polarization. recombinant Fam108B, FP-Rh probe fluorescence polarization. inhibition, % at 9.51 µM. actives 0.33% (n = 300,000);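 active = inhibition above the screen mean inhibition plus 3 SD, computed separately per campaign, cut at about 18% in these data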;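 also: inhibitors lower polarization as less probe binds the enzyme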
# pPAFAH FP inh: pPAFAH enzyme inhibitors, primary screen, biochemical, fluorescence polarization, human; Platelet-activating factor acetylhydrolase (Homo sapiens), Q13093; recombinant pPAFAH, FP-rhodamine probe fluorescence polarization; actives 1.5% (n = 330,000); AID 463082, 2010; inhibition, % at 3.39 µM;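 active = inhibition above the mean inhibition across the screen plus 3 SD, cut at about 25% in these data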;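 also: inhibitors block binding of the rhodamine activity-based probe so polarization drops; 0% = enzyme with DMSO and 100% = wells lacking pPAFAH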
# PAFAH2 FP conf: PAFAH2 enzyme inhibitors, confirmation, biochemical, fluorescence polarization, human. recombinant PAFAH2, FP-rhodamine activity probe. inhibition, % at 3.39 µM. actives 65% (n = 2,300). shares compounds with PAFAH2 inh. AID 493030, 2011;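 active = mean inhibition over three repeats above a set limit taken from the earlier primary screen, cut at about 30% in these data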;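 also: inhibitor blocks binding of rhodamine activity probe so polarization falls; 0% = enzyme with DMSO and 100% = wells lacking PAFAH2 protein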
# Numbers without * were called inactive; . = not tested or not shown.
SMILES,PAFAH1B3 FP inh,PME-1 inh,PAFAH1B2 FP inh,PAFAH2 inh,Fam108B counter,pPAFAH FP inh,PAFAH2 FP conf
Cc1ccc(NC(=O)COC(=O)/C=C/c2cccs2)cc1,-4,5,-3,80*,3,6,73*
O=C(CSc1ccccc1C(=O)O)c1ccc([N+](=O)[O-])cc1,5,-5,0,46*,-2,1,56*
Cc1sc2ncnc(N3CCC(C(=O)Nc4nnc(SCc5ccccc5F)s4)CC3)c2c1C,-2,-4,-3,-3,-10,3,.
COc1cc(NC(=O)Cc2cccc3ccccc23)c(C(=O)O)cc1OC,16,-5,7,60*,3,8,40*
COc1cc(/C=C2\SC(=O)N(CCNC(=O)c3c(C)noc3C)C2=O)cc(OC)c1OC,-2,.,5,5,.,3,.
Cc1ccc(-c2c(C#N)c(N)n3c(nc4ccccc43)c2C#N)cc1,5,-1,5,46*,-6,13,34*
COc1ccc(-n2nnnc2SCC(=O)c2cccc(OC)c2)cc1,4,2,3,0,0,6,.
Cc1ccc(-c2noc(COC(=O)c3ccco3)n2)cc1,12,-3,7,22,.,-1,.
Cc1cc(-c2ccc(NS(=O)(=O)c3ccccc3)c(C)c2)ccc1NS(=O)(=O)c1ccccc1,-11,.,-3,-12,.,.,.
CSCc1c(C(=O)OCC(=O)NC2CCCCC2)oc2ccccc12,4,-4,0,57*,.,14,60*
Cc1nn(C2CCS(=O)(=O)C2)c(Cl)c1/C=C/C(=O)OCC(=O)Nc1ccc2c(c1)OCO2 (stereo unspecified),9,-3,3,83*,-2,2,80*
CC(NS(=O)(=O)c1ccc(N)cc1)C1CC2CCC1C2 (stereo unspecified),5,2,20,-3,-3,5,.
Cc1ccccc1-c1n[nH]c(=S)n1Cc1ccccc1,-2,-6,12,5,-3,5,.
COc1cccc(/C=C2\SC(=S)N(C(Cc3ccccc3)C(=O)O)C2=O)c1 (stereo unspecified),0,-1,5,33*,-7,3,16
CCn1c(SCc2cccc(OC)c2)nc2ccccc2c1=O,-1,-11,0,-6,0,5,.
Cc1ccc(NC(=O)CN2CCN(c3ccccn3)CC2)cc1S(=O)(=O)N(C)C,-2,15,4,4,0,2,.
CC1(C)Cc2c(sc3nc(SCC(=O)O)[nH]c(=O)c23)CO1,13,1,1,13,-1,0,.
COc1ccc(OC)c(NC(=O)CCC(=O)Nc2nnc(C(F)(F)F)s2)c1,9,-11,1,4,-1,4,.
Clc1ccc(OCCn2ccnc2)c(Cl)c1,1,5,-7,10,3,1,.
Cc1ccc(C(=O)Oc2ccc(Br)cc2C(=S)N2CCOCC2)cc1,4,3,4,32*,-2,10,33*
O=C1c2ccccc2NC(c2ccc(-c3ccccc3F)o2)N1O (stereo unspecified),11,7,6,4,.,0,.
Cc1c(Cl)cccc1N=C1SCCN1C(=O)CN1C(=O)NC2(CCCC2)C1=O,5,6,7,30*,2,13,18
N#CCC(=O)Nc1ccc(C(=O)OCC(=O)NC2CCCc3ccccc32)cc1 (stereo unspecified),-3,.,-6,43*,.,2,38*
Cc1ccccc1C(=O)OCC(=O)Nc1cccc(S(=O)(=O)NC2=NCCC2)c1,5,.,3,14,.,-4,.
O=C(CS(=O)(=O)Cc1ccccc1)Nc1ccccn1,7,-4,-2,36*,-9,20,28

# Compound activity as filed in PubChem.
